Assay [1] has as its target Tyrosine-protein kinase Fgr (Homo sapiens) (UniProt P09769). To be noted: at 1 µM.
Assay [2] has the same target. Particulars: at 10 µM.
Assay [3] has as its target Vascular endothelial growth factor receptor 1 (Homo sapiens) (UniProt P17948). To be noted: at 1 µM.
The target is the same in assay [4]. To be noted: at 10 µM.
For assay [5], the target named is Receptor-type tyrosine-protein kinase FLT3 (Homo sapiens) (UniProt P36888). Particulars: at 1 µM.
For assay [6] the target is unchanged. Particulars: at 10 µM.
In assay [7] the target is Vascular endothelial growth factor receptor 3 (Homo sapiens) (UniProt P35916). Particulars: at 1 µM.
Assay [8] concerns the target Tyrosine-protein kinase Fer (Homo sapiens) (UniProt P16591). To be noted: at 10 µM.
Assay [9] has as its target Tyrosine-protein kinase Fes/Fps (Homo sapiens) (UniProt P07332). Particulars: at 1 µM.
For assay [10] the target is unchanged. Particulars: at 10 µM.

Tyrosine-protein kinase Fgr (Homo sapiens), sequence (P09769 2-529 limits assumed): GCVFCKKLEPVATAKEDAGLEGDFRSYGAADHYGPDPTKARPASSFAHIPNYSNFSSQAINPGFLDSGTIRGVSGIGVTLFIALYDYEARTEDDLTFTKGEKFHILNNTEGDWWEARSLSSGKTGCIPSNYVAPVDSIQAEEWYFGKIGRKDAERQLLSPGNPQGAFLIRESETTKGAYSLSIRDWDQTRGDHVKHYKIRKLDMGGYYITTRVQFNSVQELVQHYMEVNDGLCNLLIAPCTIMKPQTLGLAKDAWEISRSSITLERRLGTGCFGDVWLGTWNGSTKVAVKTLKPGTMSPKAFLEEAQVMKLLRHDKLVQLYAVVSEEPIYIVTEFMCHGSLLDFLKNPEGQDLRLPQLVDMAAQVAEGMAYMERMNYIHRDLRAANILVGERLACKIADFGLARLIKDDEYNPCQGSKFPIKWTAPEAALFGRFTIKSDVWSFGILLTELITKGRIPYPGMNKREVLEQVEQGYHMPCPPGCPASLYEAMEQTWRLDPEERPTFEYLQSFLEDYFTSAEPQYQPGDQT
Tyrosine-protein kinase Fes/Fps (Homo sapiens), sequence (P07332 whole entry): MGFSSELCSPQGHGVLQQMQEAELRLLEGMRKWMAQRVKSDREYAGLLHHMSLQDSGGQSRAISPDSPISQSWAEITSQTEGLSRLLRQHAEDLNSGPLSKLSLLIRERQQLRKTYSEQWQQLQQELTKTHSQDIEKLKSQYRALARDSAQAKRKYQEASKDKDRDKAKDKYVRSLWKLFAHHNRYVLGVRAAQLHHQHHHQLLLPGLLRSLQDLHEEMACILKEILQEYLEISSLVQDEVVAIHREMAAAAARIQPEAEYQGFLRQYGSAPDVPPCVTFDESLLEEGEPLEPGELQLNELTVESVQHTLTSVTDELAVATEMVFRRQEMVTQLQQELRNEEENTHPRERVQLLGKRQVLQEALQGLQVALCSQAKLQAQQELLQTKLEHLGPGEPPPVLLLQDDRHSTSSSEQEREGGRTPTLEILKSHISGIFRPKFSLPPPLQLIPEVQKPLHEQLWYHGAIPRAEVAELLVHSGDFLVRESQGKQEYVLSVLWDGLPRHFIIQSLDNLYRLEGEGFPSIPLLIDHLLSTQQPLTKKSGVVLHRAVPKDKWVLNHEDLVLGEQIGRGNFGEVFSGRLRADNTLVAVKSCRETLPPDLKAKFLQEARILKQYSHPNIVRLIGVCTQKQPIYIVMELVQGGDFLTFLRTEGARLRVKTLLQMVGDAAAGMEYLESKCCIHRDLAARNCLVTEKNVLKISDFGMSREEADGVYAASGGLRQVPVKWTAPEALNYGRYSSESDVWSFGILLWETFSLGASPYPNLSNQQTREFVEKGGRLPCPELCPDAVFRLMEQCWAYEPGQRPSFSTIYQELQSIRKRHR
Vascular endothelial growth factor receptor 3 (Homo sapiens), sequence (P35916 whole entry): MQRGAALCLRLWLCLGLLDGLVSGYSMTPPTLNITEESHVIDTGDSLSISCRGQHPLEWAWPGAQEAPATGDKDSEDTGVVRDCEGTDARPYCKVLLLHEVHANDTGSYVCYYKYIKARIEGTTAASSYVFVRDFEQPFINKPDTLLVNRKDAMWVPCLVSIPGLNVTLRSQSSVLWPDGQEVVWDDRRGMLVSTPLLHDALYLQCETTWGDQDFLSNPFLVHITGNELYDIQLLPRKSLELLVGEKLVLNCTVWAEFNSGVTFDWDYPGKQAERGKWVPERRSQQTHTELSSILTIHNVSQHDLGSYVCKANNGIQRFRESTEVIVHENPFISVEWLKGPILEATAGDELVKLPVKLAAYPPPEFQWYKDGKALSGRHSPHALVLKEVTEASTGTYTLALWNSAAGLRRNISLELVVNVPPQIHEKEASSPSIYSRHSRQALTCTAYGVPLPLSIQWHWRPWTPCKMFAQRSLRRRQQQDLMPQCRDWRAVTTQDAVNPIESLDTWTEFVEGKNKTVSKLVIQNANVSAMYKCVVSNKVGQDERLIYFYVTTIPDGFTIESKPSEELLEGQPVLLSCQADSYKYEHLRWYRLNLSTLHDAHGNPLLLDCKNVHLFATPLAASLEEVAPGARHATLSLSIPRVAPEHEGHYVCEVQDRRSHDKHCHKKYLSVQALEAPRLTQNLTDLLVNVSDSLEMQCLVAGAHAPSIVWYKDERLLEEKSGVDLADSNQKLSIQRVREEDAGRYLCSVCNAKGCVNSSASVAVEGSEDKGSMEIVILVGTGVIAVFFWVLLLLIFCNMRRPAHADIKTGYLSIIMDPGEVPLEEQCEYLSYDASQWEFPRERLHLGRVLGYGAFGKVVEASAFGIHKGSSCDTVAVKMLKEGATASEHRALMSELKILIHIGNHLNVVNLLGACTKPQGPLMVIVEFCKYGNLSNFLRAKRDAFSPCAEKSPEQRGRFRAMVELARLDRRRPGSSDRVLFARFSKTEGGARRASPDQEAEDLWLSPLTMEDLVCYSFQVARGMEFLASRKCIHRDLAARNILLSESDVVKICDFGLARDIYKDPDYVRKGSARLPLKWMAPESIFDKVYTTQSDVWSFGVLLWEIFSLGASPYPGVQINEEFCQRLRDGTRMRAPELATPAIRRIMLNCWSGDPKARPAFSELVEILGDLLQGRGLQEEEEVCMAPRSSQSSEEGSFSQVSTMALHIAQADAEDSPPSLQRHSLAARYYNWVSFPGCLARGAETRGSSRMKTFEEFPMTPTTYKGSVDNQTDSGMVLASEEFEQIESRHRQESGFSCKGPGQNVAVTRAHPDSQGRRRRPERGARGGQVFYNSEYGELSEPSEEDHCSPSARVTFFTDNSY
Receptor-type tyrosine-protein kinase FLT3 (Homo sapiens), sequence (P36888 whole entry): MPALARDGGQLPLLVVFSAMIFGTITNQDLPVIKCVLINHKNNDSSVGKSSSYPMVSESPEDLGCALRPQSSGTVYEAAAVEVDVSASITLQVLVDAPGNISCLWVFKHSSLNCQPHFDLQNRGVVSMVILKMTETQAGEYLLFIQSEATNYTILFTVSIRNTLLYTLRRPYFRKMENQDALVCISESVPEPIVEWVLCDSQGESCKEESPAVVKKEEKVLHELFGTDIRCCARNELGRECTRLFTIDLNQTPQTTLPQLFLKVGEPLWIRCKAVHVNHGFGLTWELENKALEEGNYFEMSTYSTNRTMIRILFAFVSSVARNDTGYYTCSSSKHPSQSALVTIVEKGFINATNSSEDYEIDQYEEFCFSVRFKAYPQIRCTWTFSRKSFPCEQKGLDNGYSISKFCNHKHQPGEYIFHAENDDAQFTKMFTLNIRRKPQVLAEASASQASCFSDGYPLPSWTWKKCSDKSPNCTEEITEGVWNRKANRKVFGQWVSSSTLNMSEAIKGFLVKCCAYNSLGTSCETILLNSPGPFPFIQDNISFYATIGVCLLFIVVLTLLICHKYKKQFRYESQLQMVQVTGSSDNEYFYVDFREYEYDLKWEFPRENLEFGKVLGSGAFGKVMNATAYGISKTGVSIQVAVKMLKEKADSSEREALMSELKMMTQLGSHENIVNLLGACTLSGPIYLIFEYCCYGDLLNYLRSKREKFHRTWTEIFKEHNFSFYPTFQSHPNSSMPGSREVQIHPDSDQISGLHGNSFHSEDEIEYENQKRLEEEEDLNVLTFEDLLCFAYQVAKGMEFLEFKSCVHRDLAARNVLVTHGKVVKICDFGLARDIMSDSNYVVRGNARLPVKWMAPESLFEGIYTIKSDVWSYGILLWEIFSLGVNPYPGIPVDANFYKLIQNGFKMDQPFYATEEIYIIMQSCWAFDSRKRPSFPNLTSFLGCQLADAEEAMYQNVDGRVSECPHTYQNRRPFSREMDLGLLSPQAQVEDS
Tyrosine-protein kinase Fer (Homo sapiens), sequence (P16591 whole entry, looked up): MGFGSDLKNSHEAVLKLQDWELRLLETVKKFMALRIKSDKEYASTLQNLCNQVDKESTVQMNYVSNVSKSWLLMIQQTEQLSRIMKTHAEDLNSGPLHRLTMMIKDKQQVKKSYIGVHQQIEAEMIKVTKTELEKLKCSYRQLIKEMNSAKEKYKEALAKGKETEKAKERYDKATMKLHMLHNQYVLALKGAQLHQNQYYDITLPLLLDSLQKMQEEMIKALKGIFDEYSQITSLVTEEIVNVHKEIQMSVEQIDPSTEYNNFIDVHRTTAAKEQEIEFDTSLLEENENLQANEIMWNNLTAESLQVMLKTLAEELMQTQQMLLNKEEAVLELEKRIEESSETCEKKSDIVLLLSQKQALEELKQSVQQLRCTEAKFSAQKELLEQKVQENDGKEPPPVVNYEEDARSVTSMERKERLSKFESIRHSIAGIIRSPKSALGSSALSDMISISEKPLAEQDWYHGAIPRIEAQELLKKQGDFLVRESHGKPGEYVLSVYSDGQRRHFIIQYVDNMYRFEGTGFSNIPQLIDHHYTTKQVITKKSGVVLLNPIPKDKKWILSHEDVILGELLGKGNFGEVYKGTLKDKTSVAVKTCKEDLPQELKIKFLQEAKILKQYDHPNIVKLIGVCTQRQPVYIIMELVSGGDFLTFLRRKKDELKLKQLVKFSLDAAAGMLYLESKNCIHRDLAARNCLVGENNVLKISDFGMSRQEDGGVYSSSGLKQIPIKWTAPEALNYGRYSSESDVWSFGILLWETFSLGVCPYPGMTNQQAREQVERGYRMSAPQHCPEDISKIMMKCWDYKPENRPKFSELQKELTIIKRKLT

As for `Cc1cncc2cccc(S(=O)(=O)N3CCCN(C(=O)CN)C[C@H]3C)c12`, the residual activity in assay [1] was found to be 99%; in assay [2] it was 53%; in assay [3], 82%; in assay [4] it was 63%; in assay [5], 100%; in [6], 86%. The residual activity in assay [7] turned out to be 78%.
Turning to `Oc1c2ccccc2c2c3c(cccc13)N=N2`, the residual activity in [8] was 51%; in [9], 34%; in [10], 6%; in assay [1] it was 75%; in assay [2], 38%; in assay [3] it was 26%. In addition, the residual activity in assay [4] turned out to be 2%; in assay [5], 6%; in [6] it was 1%; in assay [7], 2%.
For `N#CCCc1ccc2c(c1)-c1[nH]c3ccc([N+](=O)[O-])cc3c1CC(=O)N2`, the residual activity came to 16% in assay [9]; 5% in assay [10]; 15% in [1]; 6% in assay [2]; 24% in assay [3]; 11% in [4]. Moreover, the residual activity was determined as 19% in [5], 8% in assay [6] and 10% in assay [7].
`Cn1cc(/C=C2\C(=O)Nc3ccc(S(N)(=O)=O)cc32)c2ccccc21`: the residual activity in assay [8] was 9%; in assay [9], 40%; in [10] it was 15%; in [1] it was 9%; in assay [2] it was 10%; in assay [3], 22%. Besides, the residual activity is 9% in assay [4], 1% in assay [5], -1% in [6] and 11% in [7].
On to `C[C@@H](N)[C@H]1CC[C@H](C(=O)Nc2ccncc2)CC1`, for which the residual activity in [9] was 108%; in [10], 108%; in assay [1], 103%; in assay [2], 90%; in assay [3], 118%; in [4], 108%. Further, the figures for the residual activity in assay [5], in assay [6] and in assay [7] were 97%, 95% and 100%, respectively.
Regarding `c1ccc(-c2n[nH]cc2-c2ccnc3ccccc23)nc1`, the residual activity was determined as 107% in assay [9]; 80% in assay [10]; 90% in [1]; 51% in [2]; 36% in assay [3]; 7% in [4]. The residual activity in [5] was 48%; in [6], 23%; in [7], 37%.
With `CC(C)n1cnc2c(NCc3ccccc3)nc(NCCCO)nc21`, the residual activity in assay [8] was 103%; in assay [9], 94%; in assay [10], 51%; in assay [1], 103%; in assay [2], 103%; in assay [3], 94%. The residual activity was 87% in [4], 89% in assay [5], 78% in [6] and 87% in [7].
Take `COc1ccc(C(=O)Nc2sc3c(c2C(N)=O)CCCC3)cc1OC`: the residual activity in assay [8] stood at 91%; in [9], 123%; in assay [1], 110%; in [2], 93%; in assay [3], 72%; in [4], 81%. Further, the figures for the residual activity in assay [5], in assay [6] and in assay [7] were 32%, 35% and 10%, respectively.
For the molecule `Cc1cccc(-c2[nH]c(C(C)(C)C)nc2-c2ccc3c(c2)OCO3)n1`, the residual activity came to 87% in [10]; 88% in assay [2]; 86% in assay [3]; 84% in assay [4]; 87% in assay [6]; 99% in assay [7].
As to `O=Nc1c(-c2c(O)[nH]c3ccccc23)[nH]c2ccccc12`, the residual activity came to 53% in assay [8]; 72% in assay [9]; 30% in assay [10]; 8% in assay [1]; 1% in assay [2]; 1% in assay [3]. Moreover, the residual activity in [4] is 0%; in [5], 1%; in assay [6], 0%; in [7], -1%.
As to `CC(=O)c1ccc(N2CCOCC2)cc1O`, the residual activity was determined as 133% in assay [9]; 94% in assay [10]; 110% in [1]; 102% in assay [2]; 106% in assay [3]; 97% in assay [4]. The residual activity turned out to be 102% in assay [5], 86% in assay [6] and 93% in assay [7].
In the case of `Nc1ccc2ncnc(NCCc3ccc(Oc4ccccc4)cc3)c2c1`, the residual activity in assay [8] stood at 84%; in assay [9], 91%; in assay [10], 87%; in assay [1], 84%; in [3], 54%; in assay [4], 26%. The residual activity in assay [5] was 33%; in assay [6], 9%; in assay [7] it was 15%.
As to `CN(C)c1ccc(/C=C2\C(=O)Nc3ccccc32)cc1`, the residual activity in assay [8] stood at 82%; in [9], 113%; in [10] it was 79%; in [1], 90%; in [2], 44%; in assay [3], 14%. The residual activity worked out at 2% in [4], 4% in assay [5], 1% in assay [6] and 3% in assay [7].
With `Cc1cc2ncc(-c3ccccc3)nc2cc1C`, the residual activity in assay [9] is 107%; in [10], 93%; in [2], 91%; in assay [3], 85%; in assay [4] it was 83%; in [5], 47%. The residual activity was determined as 25% in [6] and 58% in assay [7].
For `N#CC(C#N)=C(N)/C(C#N)=C/c1ccc(O)cc1`, the residual activity in assay [10] was found to be 91%; in [2], 96%; in assay [3], 96%; in assay [4], 90%; in assay [5], 100%; in [6], 86%. In addition, the residual activity in assay [7] came to 94%.
Consider `Cc1cc(Nc2nc(-c3ccccc3)nc3ccccc23)n[nH]1`, for which the residual activity in assay [8] was 6%; in assay [9], 58%; in [10] it was 21%; in [1], 18%; in [2], 2%; in assay [3], 0%. For the same molecule, the residual activity turned out to be 1% in [4], 2% in assay [5], 1% in assay [6] and 0% in assay [7].
Consider `COc1cc2ncnc(Nc3ccc(O)c(Br)c3)c2cc1OC`, for which the residual activity worked out at 84% in assay [8]; 95% in assay [9]; 65% in [10]; 39% in assay [1]; 6% in assay [2]; 29% in assay [3]. Moreover, the residual activity was 4% in assay [4], 49% in assay [5], 2% in assay [6] and 14% in assay [7].
For the molecule `O=C1Nc2cc(Br)ccc2/C1=C1/Nc2ccccc2/C1=N\O`, the residual activity in [8] was 45%; in [9] it was 79%; in assay [10] it was 100%; in [1], 1%; in [2], 2%; in assay [3], -1%. For the same molecule, the residual activity in assay [4], in assay [5], in [6] and in [7] was 1% throughout.

The values are drawn from ChEMBL document CHEMBL2218924, “A broad activity screen in support of a chemogenomic map for kinase signalling research and drug discovery” (Biochem J, 2013).
